Out of some 290,000 compounds screened, about 150 (0.052%) were called active.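 Rule for the calls: active = inhibition of at least 50% with at least 30 cells and total cytoplasm GFP at most 10,000,000; inconclusive = under 30 cells or total GFP of 10,000,000 plus; inactive = the rest.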 The entries come from a sample that favours actives as a whole. Entries with a potency or affinity are not part of this list.

The target of this assay is G-protein coupled receptor 35 (Homo sapiens) (UniProt Q9HC97). Nature of the assay: inhibition of zaprinast-stimulated GPR35 beta-arrestin translocation – imaging, U2OS, beta-arrestin-GFP, zaprinast agonist, primary screen (AID 2058). The settings on record: zaprinast antagonism, at 10 µM, stronger effect = higher value.
G-protein coupled receptor 35 (Homo sapiens), sequence (Q9HC97 whole entry, looked up): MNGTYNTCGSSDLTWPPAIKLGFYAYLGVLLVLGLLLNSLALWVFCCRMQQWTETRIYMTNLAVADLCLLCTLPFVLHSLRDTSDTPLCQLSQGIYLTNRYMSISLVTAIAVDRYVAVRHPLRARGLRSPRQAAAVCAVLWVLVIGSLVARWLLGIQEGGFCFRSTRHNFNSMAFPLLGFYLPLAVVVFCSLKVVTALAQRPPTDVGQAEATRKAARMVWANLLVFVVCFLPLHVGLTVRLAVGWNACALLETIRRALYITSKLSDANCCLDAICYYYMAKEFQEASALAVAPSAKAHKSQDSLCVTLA
The term inhibition denotes the relative decrease from the control value, in per cent. For the compound `C=CCCCCCCCCc1nc(SCC(C)=O)n[nH]1`, the inhibition was 18.4% (inactive). Consider `Fc1ccc(-[n+]2nc(Nc3ccccc3)sc2-c2ccc(OCc3ccccc3)cc2)cc1`, for which the inhibition was 8.3% (inactive). In the case of `COc1ccc([C@@H]2[C@H]3CN(C(C)=O)CC=C3C(C#N)=C(N)C2(C#N)C#N)c2ccccc12` it was -18.9% (inactive); in that of `CC[n+]1c(C=C2C=C(C)OC(C)=C2)sc2ccccc21`, 11.8% (inactive).

`CCCN1C(=O)/C(=C/c2c(N3CCNC(=O)C3CC(=O)OCC)nc3c(C)cccn3c2=O)SC1=S` (stereo not drawn): the inhibition was 33% (inactive). As for `CC(=O)N(c1ccccc1)C1CCCC1`, the inhibition is -22.8% (inactive). Regarding `CC(=O)Nc1sc(/C(C#N)=C\c2cccc(Cl)c2)nc1-c1ccc(C)cc1`, the inhibition is 18.1% (inactive). In the case of `COCC(C)NC(=S)Nc1ccccc1[N+](=O)[O-]` (stereo not drawn) it was -3.3% (inactive); in that of `CC(C)NCCOCCOc1ccccc1F`, 12.6% (inactive). In the case of `CS(=O)(=O)N1N=C(c2ccc(Br)cc2)CC1c1ccc2c(c1)OCO2` (stereo not drawn) it was 20.6% (inactive). As for `CCC1(C)Cc2ccccc2-c2[nH][nH]c(=O)c21` (stereo not drawn), the figure is -5.1% (inactive); as for `COc1ccc(/C=C2\SC(=S)N(CCCC(=O)Nc3ccc(O)cc3)C2=O)cc1`, 44.8% (inactive).

As for `O=S(=O)(Nc1ccc(O)c(NS(=O)(=O)c2ccccc2)c1)c1ccccc1`, the inhibition is -5.8% (inactive). As to `COc1ccc(NC(=O)/C(Cl)=C(/Cl)S(=O)Cc2ccccc2Cl)cn1` (stereo not drawn), the inhibition is 115% (active).

With `Cc1ccc(/C=C2/SC(=S)N(CCC(=O)N3CCN(c4ccccc4)CC3)C2=O)cc1`, the inhibition is -11.1% (inactive). As for `O=S(=O)(NN1CCOCC1)c1cc(Cl)cc(Cl)c1O`, the figure is -8.3% (inactive).

For `O=C(COC(=O)Cc1ccsc1)Nc1ccc(Cl)c(S(=O)(=O)N2CCOCC2)c1`, the inhibition was 23.9% (inactive). As for `CSc1nc2ccccc2cc1/C=C(\C#N)c1ccccc1`, the figure is 3.1% (inactive). Take `COc1ccc(C(=O)NCCc2nnc(SCC(=O)Nc3ccc(Br)cc3)n2C)cc1`: the inhibition was 0.4% (inactive). For `CCOC(=O)C1=C(Cc2ccc(F)cc2)C(=O)c2ccccc2C1=O`, the inhibition is 11.7% (inactive). As for `O=C(NCc1ccc2c(c1)OCO2)C1CC(=O)N(CCc2ccc(Cl)cc2)C1` (stereo not drawn), the figure is -11.7% (inactive); as for `COc1cccc(/C=C(\C#N)c2nc3ccc(C)cc3[nH]2)c1OCC(=O)O`, -10.4% (inactive); as for `COc1ccc(NC(=S)N(CCN2CCOCC2)Cc2cc3cc4c(cc3[nH]c2=O)OCCO4)cc1`, 98.1% (active). For the compound `O=c1cc(CSCc2ccc(Cl)cc2)[nH]c(=O)[nH]1`, the inhibition is 2.3% (inactive). As for `Cc1ccc(CNC(=O)CSc2nc3ccsc3c(=O)n2Cc2ccc(C(=O)O)cc2)cc1`, the figure is -4.6% (inactive). Take `COc1ccc(C2Nc3cc(OC)ccc3-n3cccc32)cc1` (stereo not drawn): the inhibition is 7% (inactive). In the case of `CCN(C(=O)C(C)OC(=O)C1C(C(=O)OC)=C(C)NC(C)=C1C(=O)OC)c1ccccc1` (stereo not drawn), the inhibition is -20.3% (inactive).

For `CC(C)C(C)NC(=O)CN1C(=O)NC2(CCc3ccccc32)C1=O` (stereo not drawn), the inhibition is 9.4% (inactive).

For `Cc1cc(C)cc(N=Cc2[nH]c3ccc(Br)c(Cl)c3c2O)c1`, the inhibition is 41% (inactive).

For `CCCN1C(=O)/C(=C/c2c(N3CCNC(=O)C3CC(=O)OC)nc3c(C)cccn3c2=O)SC1=S` (stereo not drawn), the inhibition was 12.4% (inactive). Consider `FC(F)(F)c1cnc(-c2cnc3c(-c4ccc(Cl)cc4)cnn3c2)c(Cl)c1`, for which the inhibition was 2.1% (inactive). As for `CC(C)CNS(=O)(=O)c1ccc2c(c1)OCCO2`, the figure is 13.4% (inactive).

`Cc1ccc(OCC(=O)N2CCN(C(=O)c3ccncc3)CC2)cc1`: the inhibition is -6.5% (inactive). For the compound `Cc1cc(-c2nnc(SCC(=O)Nc3ccccc3Cl)n2C)no1`, the inhibition is 18.2% (inactive). In the case of `COC(=O)c1cc(NC(=O)c2ccccc2)c(=O)oc1C` it was -9.4% (inactive); in that of `CCSC1=NSC2=NC(=O)/C(=C\c3coc4ccccc4c3=O)C(=N)N12`, 36.4% (inactive). As to `N#C/C(=C\c1ccccc1OCC(=O)O)c1nc2ccccc2[nH]1`, the inhibition was -0.8% (inactive). With `CCOc1ccccc1CN1CCN(Cc2cccc3nonc23)CC1CCO` (stereo not drawn), the inhibition was 28.2% (inactive). In the case of `O=C(CCN1C(=O)/C(=C\C=C\c2ccccc2)SC1=S)Nc1ccc(C(=O)O)cc1`, the inhibition is 1.6% (inactive).

Regarding `COC(=O)c1ccc(/C=C(\C#N)C(=O)NC(C)c2ccccc2)cc1` (stereo not drawn), the inhibition was -3.1% (inactive). `Oc1ccccc1C1=NN(c2ccccc2)C(c2ccc(F)cc2)C1` (stereo not drawn): the inhibition is 1.5% (inactive). In the case of `CCOc1cccc(/C=C(/C#N)c2nc3ccccc3[nH]2)c1OCC(=O)O` it was -3.5% (inactive); in that of `Oc1ccc(/C=N/Nc2nc(-c3cccnc3)nc3ccccc23)c(O)c1`, 8.3% (inactive). As for `O=C(Nc1ccc(Cl)cn1)c1ccc(Oc2ccccc2)cc1`, the figure is 0.8% (inactive); as for `COc1cc(/C=C2\C(=N)N3N=C(S(C)(=O)=O)SC3=NC2=O)cc(OC)c1OCCOc1ccccc1C`, 3.6% (inactive). For the compound `COC(=O)CN1C(=O)[C@H]2[C@@H](c3ccc(C)o3)N3C(=O)CN(CC4CC4)C(=O)[C@@]3(Cc3ccccc3)[C@H]2C1=O`, the inhibition is 5.1% (inactive). In the case of `O=C(CN1C(=O)S/C(=C\C=C\c2ccccc2)C1=O)Nc1ccc(C(=O)O)cc1` it was -0.2% (inactive); in that of `CCOc1cc(/C=C(\C#N)c2nc3ccccc3[nH]2)ccc1OC(C)C(=O)O` (stereo not drawn), 9.3% (inactive); in that of `Cc1oc(-c2ccccc2F)nc1CN1CCC(C(=O)NC2CC2)CC1`, -1.6% (inactive). For the compound `Cc1[nH]c(=O)[nH]c(=O)c1S(=O)(=O)N1CCCC(C(=O)N2CCN(c3ccccc3Cl)CC2)C1` (stereo not drawn), the inhibition is 3.5% (inactive). Consider `O=S(=O)(NCCSc1ccccc1)c1cccs1`, for which the inhibition is -13.8% (inactive). In the case of `CCOc1ccccc1/C=N/NC(=O)c1c(C)nc2ccc(Br)cn12` it was 10.2% (inactive); in that of `Cc1cc(C)c(NC(=O)NC2CCCCC2)c(C)c1`, -0.9% (inactive). In the case of `CC1=C(C(=O)Nc2ccc(Cl)cc2C(=O)N2CCC(C(N)=O)CC2)SCCO1` it was 16.5% (inactive); in that of `CCN1C=CC2=C(C#N)C(N)C(C#N)(C#N)C(c3ccccc3C(F)(F)F)C2C1` (stereo not drawn), 12.6% (inactive); in that of `CC(C)N1C(=O)S/C(=C\c2ccc(-c3ccc(Cl)c(C(=O)O)c3)o2)C1=O`, -27.6% (inactive). As for `Cc1csc2c(N3CCC(C(=O)O)CC3)ncnc12`, the figure is -2.1% (inactive). Take `O=S(=O)(Nc1nc2ccccc2s1)c1cc(F)ccc1F`: the inhibition is -10.3% (inactive). As for `COC1CCN(C(=O)c2cc(COc3ccc(-n4cncn4)cc3)on2)CC1`, the figure is 17.9% (inactive).

With `Cc1ccc(-c2cc(-c3ccco3)c3c(N)c(C(=O)NN)oc3n2)cc1`, the inhibition was -7.6% (inactive). In the case of `N#CC(C#N)=C1C=C2C=C(N3CCCCC3)CCC2CC1` (stereo not drawn) it was 11.2% (inactive). `Cc1cccc(N=Cc2cc(Br)cc(Cl)c2O)c1`: the inhibition is -33.9% (inactive). As for `COc1ccc(OC)c(NC(=O)C2CCN(S(=O)(=O)c3cccs3)CC2)c1`, the figure is 4.3% (inactive); as for `Cc1nc(N2CCC(C)CC2)c2c(C)c(C(=O)Nc3ccc(C)c(F)c3)sc2n1`, 24.7% (inactive).

Consider `CCCN1C=CC(=CC=C(C#N)C#N)C=C1`, for which the inhibition is 59.2% (active). In the case of `CC(=O)N1C=Cc2c(c(C)c3c([nH]c4ccccc43)c2C)C1` it was 71.5% (active). In the case of `COc1cc([N+](=O)[O-])cc(/C=C2/SC(=S)N(Cc3ccccc3)C2=O)c1O` it was 2.7% (inactive); in that of `CC(C)(C)OC(=O)N1CCN(c2ccc(CNC(=O)c3ccc(Cl)cc3)cc2)CC1`, 4% (inactive). In the case of `Cc1ccc(/C=C2/SC(=S)N(CCCC(=O)Nc3ccc(O)cc3)C2=O)cc1` it was 36.2% (inactive). Regarding `CC[n+]1c(/C=C/c2ccc(N(C)C)cc2)ccc2ccccc21`, the inhibition was 6.3% (inactive). Regarding `CS(=O)(=O)c1ccc(NCCc2ccc(S(N)(=O)=O)cc2)c([N+](=O)[O-])c1`, the inhibition is -3.1% (inactive). As for `O=c1c(Cc2ccc(F)cc2)c(O)ccn1Cc1cccc(Cl)c1`, the figure is -9.1% (inactive); as for `Cc1c(NC(=S)N/N=C/c2ccc(N(C)C)cc2)c(=O)n(-c2ccccc2)n1C`, 5.5% (inactive). As for `Cc1cc(NC(=O)CSc2nnc(-c3c[nH]c4ccccc34)n2-c2ccc(Cl)cc2)no1`, the figure is 3.9% (inactive); as for `COc1ccc(C(=O)/C=C/c2ccc(N3CCCCC3)c([N+](=O)[O-])c2)cc1`, 2.4% (inactive).

With `Cc1cc(=O)oc2c(C)c3occc3cc12`, the inhibition is -1.8% (inactive). As for `O=C1Oc2ccccc2C(=O)/C1=C/N1CCN(c2ccccc2F)CC1`, the figure is -6.9% (inactive); as for `C=CCn1c(SCC(=O)Nc2ccc(Cl)cn2)nnc1C1CC1`, -2.5% (inactive); as for `COc1ccc(N2CCN(C3CC(=O)N(Cc4ccccc4)C3=O)CC2)cc1` (stereo not drawn), 6.4% (inactive). As for `O=C(NNC(=S)Nc1ccc(F)cc1F)c1ccco1`, the figure is -12.7% (inactive); as for `CCCc1ccc(/C=C2\C(=O)c3ccccc3C(O)=C2C(=O)OCC)cc1`, 21.2% (inactive). As for `COc1ccc2c(c1)c(/C=C/c1cc[n+](C)cc1)cn2C`, the inhibition is 48.7% (inactive). As for `CCOC(=O)N1CC=C2C(C#N)=C(N)C(C#N)(C#N)[C@H](c3ccsc3)[C@H]2C1`, the inhibition was 7.2% (inactive). In the case of `CC(=O)N(C1=C(O)c2ccccc2C(=O)C1=O)C1CCCCC1` it was -5.2% (inactive); in that of `CCn1c(Oc2ccc(F)cc2)nc2c1c(=O)n(C)c(=O)n2C`, 5.5% (inactive). `C/C=C(\C)C(=O)NCCN1C2=NC[C@@H](Cc3ccccc3)N2C[C@H]1Cc1ccc(O)cc1`: the inhibition was 1% (inactive). As for `C=CCn1cc(/C=C/c2cc[n+](C)cc2)c2ccccc21`, the figure is 17.1% (inactive); as for `O=C(CCCN1C(=O)/C(=C\c2ccccc2)SC1=S)Nc1ccc(O)cc1C(=O)O`, -10% (inactive).

The values above are taken from PubChem BioAssay AID2058 (Sanford-Burnham Center for Chemical Genomics, 2009).
